High-throughput results from PubChem BioAssay.
A selection: hits, their analogues and other compounds. The true share with any hit is near 6.8%.
NADH enzymes = inhibition of NAD/NADH coupling enzymes, library profiling | coupled PK/LDH NADH assays, four targets | IC50, µM (doses to about 10 µM), inactives show at the top dose inhibition | 65,000 tested, 0.02% active;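 active means single-dose screening hits from any of four coupled enzyme assays that gave an IC50 when retested across doses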;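 further: the DPM-DC format reads NADH fluorescence rather than 340 nm absorbance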
Spn DPM-DC inh = S. pneumoniae DPM-DC inhibition. purified DPM-DC, PK/LDH coupled NADH fluorescence. AID 556. calls only at 10 µM. 65,000 tested, 0.49% active;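 active means the 320 compounds with the highest percent inhibition in the single-dose primary screen, excluding strongly autofluorescent ones, cut at about 32% in these data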;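 further: kinetic rate of NADH fluorescence loss reporting ADP formed by the decarboxylase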
PMK inhibit = inhibitors of Streptococcus pneumoniae phosphomevalonate kinase | purified PMK, PK/LDH-coupled NADH absorbance 340 nm | inhibition, % at 10 µM | 65,000 tested, 0.49% active | AID 539;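 active means top-ranked compounds by inhibition in the single 10 µM screen, taking a fixed number of the strongest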;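 further: 0% = full reaction with DMSO carrier and 100% = background rate without enzyme reaction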
Spn MK inh = inhibitors of Streptococcus pneumoniae mevalonate kinase | purified MK, PK/LDH-coupled NADH absorbance 340 nm | inhibition, % at 10 µM | 65,000 tested, 0.48% active | AID 555;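 active means ranked among the strongest by inhibition in the single 10 µM screen, a fixed top-ranked set picked for dose follow-up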
A340 absorber = compound absorbs light at 340 nm; fold change at 10 µM; compound absorbance at 340 nm, fold over control; 65,000 tested, under 10 active;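 active means at 10 µM dose, initial 340 nm absorbance at least 2 fold that of control wells; inactive means change under 2 fold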;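 further: initial absorbance extrapolated from kinetic A340 decline of NADH oxidation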
Autofluor 339 = intrinsic fluorescence of library compounds, ex339/em460 – biochemical, MLSMR library, data from DPM-DC assay, artefact control, profiling panel; compound autofluorescence, ex339/em460 nm, NADH buffer; active compounds read high; 1 = no-compound wells, NADH background; fluorescence fold increase at 10 µM; 65,000 tested, 5.5% active; AID 709;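 active means at 10 µM, mean starting fluorescence two-fold or more over control wells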;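 further: signal is the first read of a kinetic run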
Starred values were filed as active, the others as inactive; i = inactive; / = no result given; + = active, no number.

SMILES | NADH enzymes | Spn DPM-DC inh | PMK inhibit | Spn MK inh | A340 absorber | Autofluor 339
O=C(CSc1nnc(-c2ccccc2)o1)N1CCN(c2ccccc2)CC1 | 3.0% | i | 1.0 | 15.0 | 0.98 | 1.03
O=C(c1ccccc1F)N(Cc1ccc(F)cc1)C1CCS(=O)(=O)C1 (centres undefined) | 9.0% | i | 13.0 | 15.0 | 0.99 | 1.14
CC1CCN(c2nc3c(c(=O)[nH]c(=O)n3C)n2CCSc2nc3ccccc3o2)CC1 | 5.0% | i | 15.0 | 1.0 | 1.03 | 1.05
CC(C)C(=O)Nc1ccc(-c2nc3cccnc3o2)cc1 | 4.0% | / | 12.0 | 7.0 | 1.15 | 2.45*
CCN(CC)C(=O)C1CCCN(Cc2ccc(OC)c(C)c2C)C1 (centres undefined) | 19.0% | i | 0.0 | 56.0* | 1.06 | 1.16
CC(C)C(=O)Nc1cccc(-c2nc3ccccc3o2)c1 | 6.0% | i | 6.0 | 8.0 | 0.99 | 1.13
CCOC(=O)CN(C(=O)CSc1nnc2c(n1)[nH]c1ccc(OC)cc12)c1ccc(F)cc1 | 6.0% | i | 7.0 | 10.0 | 1 | 1.1
CCN(CC)S(=O)(=O)c1ccc2[nH]cc(C(=O)NCCN3CCCCC3C)c(=O)c2c1 (centres undefined) | 8.0% | i | 13.0 | 0.0 | 1.08 | 2.97*
Cc1cc(NC(=O)c2cccc(C(=O)Nc3cc(C)on3)n2)no1 | 9.0% | i | 9.0 | 10.0 | 1 | 1.07
O=C(Cc1ccccc1)Nc1ccc2oc(-c3cccnc3)nc2c1 | 1.0% | / | 0.0 | 2.0 | 1.09 | 2.3*
Cc1cc(/C=N/n2cnnc2)c(C)n1-c1cc(Cl)ccc1Cl | 6.0% | i | 11.0 | 2.0 | 1.08 | 1.12
CCOc1ccc(S(=O)(=O)Nc2nc3ccccc3nc2N2CCN(C)CC2)cc1 | 12.0% | i | 4.0 | 9.0 | 1.08 | 1.66
Cc1noc(C)c1CSc1nnc(-c2ccncc2)n1-c1cccc(Cl)c1C | 2.0% | i | 25.0* | 0.0 | 0.99 | 1.04
CC(=O)c1cc2cc(O)ccc2o1 | 10.0% | / | 11.0 | 8.0 | 1.12 | 4.37*
COc1cc(CN2CCN(c3cccc(C)c3C)CC2)cc(OC)c1O | 17.0% | i | 0.0 | 51.0* | 1.08 | 1.13
COc1cccc(OC)c1-c1nnc(-c2cn(C)c3ccccc23)o1 | 9.0% | / | 13.0 | 4.0 | 0.99 | 3.84*
COc1ccc(NC(=O)c2ccco2)cc1NC(=O)c1ccc(C)cc1 | 9.0% | i | 27.0* | 0.0 | 1.04 | 1.06
Cc1ccccc1S(=O)(=O)Nc1nc2ccccc2nc1N1CCOCC1 | 6.0% | i | 5.0 | 9.0 | 1.11 | 1.1
O=c1[nH]c2c(cc1CNCCN1CCOCC1)c(-c1cccc(F)c1)nn2-c1ccccc1 | 20.0% | i | 12.0 | 22.0 | 1.05 | 3.53*
COc1ccccc1C(=O)NCCc1nc2ccccc2n1C | 9.0% | i | 0.0 | + | 1.01 | 1.01
COc1ccccc1-n1c(=O)oc2ccc(Cl)cc2c1=O | 9.0% | i | 0.0 | 21.0 | 1.02 | 1.14
CN1CCN(C(=O)c2cnn3c(C(F)F)cc(C4CC4)nc23)CC1 | 4.0% | i | 0.0 | 9.0 | 0.99 | 1.15
COc1cccc(-c2nn(C)c3sc(C(=O)NCc4ccco4)cc23)c1 | 6.0% | i | 7.0 | 10.0 | 1 | 3.02*
CCCCNC(=O)CCC(=O)Nc1ccc2nc(N3CCOCC3)cc(C)c2c1 | 8.0% | / | 8.0 | 7.0 | 1.01 | 4.7*
Cc1cc(C)c(C#N)c(SCC(=O)Nc2nnc(-c3ccccc3)s2)n1 | 4.0% | / | 0.0 | 8.0 | 1.08 | 2.12*
SMILES | NADH enzymes | Spn DPM-DC inh | PMK inhibit | Spn MK inh | A340 absorber | Autofluor 339
Cc1ccc(-n2c(=O)[nH]c3c(C(N)=O)nc(-c4ccc(C)o4)nc32)cc1 | 8.0% | i | 15.0 | 3.0 | 1.03 | 2.36*
CCOc1cc(C2Nc3ccccc3C(=O)N2c2ccccc2OC)ccc1O (centres undefined) | 2.0% | / | 5.0 | 0.0 | 1.03 | 2.47*
O=C(c1cc2nc(-c3ccccc3)cc(C(F)(F)F)n2n1)N1CCCC1 | 2.0% | i | 0.0 | 6.0 | 1.05 | 1.25
C=CCn1cnc2c(c1=O)c1nc3ccccc3nc1n2Cc1ccccc1 | 15.0% | i | 15.0 | 7.0 | 1.02 | 2.98*
Cc1cc(C)c2nc(-c3ccccn3)cc(C(=O)Nc3cc(C)on3)c2c1 | 13.0% | i | 7.0 | 4.0 | 1.1 | 3.15*
O=C(Nc1cccnc1)c1coc(=O)c2ccccc12 | 10.0% | i | 11.0 | 5.0 | 1.01 | 1.5
Clc1ccc(N2CCN(c3ncnc4c3oc3ccccc34)CC2)cc1 | 7.0% | / | 9.0 | 5.0 | 1.05 | 3.7*
COc1nc(-c2ccccc2)ccc1-c1noc(-c2ccc(F)cc2)n1 | 13.0% | / | 17.0 | 9.0 | 1.07 | 3.84*
COc1ccc(CNc2oc(COc3ccccc3)nc2C#N)cc1 | 7.0% | i | 16.0 | 5.0 | 1.04 | 0.96
O=C(c1ccco1)N1CCN(Cc2ccccc2C(F)(F)F)CC1 | 16.0% | i | 0.0 | 48.0* | 1 | 1.08
Cc1nc2c(c(=O)n1CC1CCCO1)c1nc3ccccc3nc1n2CCC(C)C (centres undefined) | 2.0% | / | 3.0 | 0.0 | 1.05 | 2.29*
O=C(O)c1c[nH]c2ccc(S(=O)(=O)N3CCN(c4ccc(F)cc4)CC3)cc2c1=O | 2.0% | i | 10.0 | 0.0 | 1.02 | 1.19
COc1cccc(CNCc2ccccn2)c1OC | 22.0% | i | 12.0 | 53.0* | 1.02 | 1.08
COc1ccccc1N(C(=O)c1snc(C(N)=O)c1N)C(C(=O)NCCC(C)C)c1ccco1 (centres undefined) | 10.0% | i | 7.0 | 7.0 | 1.09 | 2.47*
Cc1cc(C)nc(N2CCC(C(=O)Nc3ccc(Oc4ccccc4)cc3)CC2)n1 | 3.0% | i | 18.0 | 4.0 | 1 | 1.02
Cc1cc(N2CCN(C(=O)c3ccco3)CC2)n2ncc(-c3ccccc3)c2n1 | 4.0% | i | 10.0 | 0.0 | 1.08 | 1.42
Cc1cc(=O)c2cc(Cl)ccc2[nH]1 | 4.0% | i | 7.0 | 6.0 | 0.99 | 1.09
O=C(Nc1ccccn1)c1cccc(S(=O)(=O)N2CCOCC2)c1 | 7.0% | i | 6.0 | 10.0 | 1.03 | 0.95
O=C(Cc1cc(=O)oc2cc(O)ccc12)NCC1CCC(C(=O)O)CC1 (centres undefined) | 4.0% | / | 0.0 | 8.0 | 1.1 | 3.9*
CCN1CCN(C(=O)c2cc3c(-c4ccc(Cl)cc4)nn(C)c3s2)CC1 | 8.0% | i | 0.0 | 0.0 | 1.05 | 1.83
CC(C)(C)n1nnnc1C(c1cc2cc3c(cc2[nH]c1=O)OCO3)N1CCN(c2ccccc2)CC1 (centres undefined) | 13.0% | + | 6.0 | 2.0 | 1.06 | 3.04*
CCc1nn(C(C)C(=O)NC(C)CCc2ccco2)c(=O)c2cc3occc3n12 (centres undefined) | 11.0% | i | 27.0* | 0.0 | 0.98 | 0.96
N#Cc1cn(-c2ccccc2)nc1-c1cc2ccccc2oc1=O | 3.0% | / | 0.0 | 6.0 | 1.11 | 2.35*
CCOC(=O)c1sc2nc(NC(=O)C3CCCCC3)sc2c1C | 4.0% | i | 3.0 | 2.0 | 1 | 1.31
